According to PubChem BioAssay (NCI):
This is part of a sample that, as a whole, favours compounds with a hit. Of some 79,000 tested, about 15% had one in any assay. Calls of active or inactive are those of the source. Cut-off read from the data, not from the text of the source: active = growth inhibition above about 70%; inactive = the rest.

test: NCI Yeast Anticancer Drug Screen. Data for the wt2 strain (AID 169);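 note: 0% = growth of vehicle-treated yeast cultures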; conditions: S. cerevisiae wt2 strain growth inhibition; at 11.0 µM; active compounds read high
In short: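 Against vehicle-treated controls, the growth of yeast exposed to each compound was compared, and the inhibition was recorded.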

SMILES	growth inhibition
CC(C)OC(=O)NNc1c(Cl)cc(Cl)cc1Cl	2% (inactive)
Nc1ccc2c(c1)C(=O)c1c(F)cccc1-2	0% (inactive)
N#CSCC1COc2ccccc2O1 (stereo not drawn)	-24% (inactive)
Cc1ccc(S(=O)(=O)NC(=O)C2C(=O)CC3(CCCCC3)CC2=O)cc1	20% (inactive)
CC1=NN(C(=O)c2ccccc2O)C(=O)/C1=C/c1ccco1	80% (active)

same assay, conditions: S. cerevisiae wt2 strain growth inhibition; at 33.0 µM; active compounds read high

SMILES	growth inhibition
CC(CN(C)C)C(=O)/C=C/c1ccc(Cl)c(Cl)c1 (stereo not drawn)	70% (active)
CCCCCCNCCCNc1c2cc(OC)ccc2nc2cccc([N+](=O)[O-])c12	81% (active)
NC(=S)N1N=C2c3ccccc3CC[C@H]2[C@@H]1c1ccc(Cl)cc1	35% (inactive)
C/C(=N/NC(=S)Nc1ccccc1C)c1ccccn1	-5% (inactive)
O=C1/C(=C/c2ccc(Cl)c(Cl)c2)CNC/C1=C\c1ccc(Cl)c(Cl)c1	96% (active)
CC(C)OP(=O)(OC(C)C)C(=NCCO)NNc1ccc([N+](=O)[O-])cc1	26% (inactive)
N#CCC(=O)N/N=C(\c1ccccc1)C(c1ccccc1)C1(O)C(=O)Nc2c(Cl)ccc(Cl)c21 (stereo not drawn)	-3% (inactive)
CC(C)(CN1CCCCC1)C(=O)CC(SCCS(=O)(=O)O)c1ccccc1 (stereo not drawn)	11% (inactive)
COC1=CCC23C(=O)C=CC(=O)C2(C1)C(=O)c1ccccc1C3=O (stereo not drawn)	40% (inactive)
CCCCN(CCCC)c1ccc(N=Nc2ccc(S(=O)(=O)O)cc2)cc1	97% (active)
c1ccc2nc3c(nc2c1)sc1ccccc13	13% (inactive)
O=C1c2ccccc2-c2ccc(N=Cc3ccccc3)cc21	51% (inactive)
CNC(=S)N/N=C(/C)CCC/C(C)=N/NC(=S)NC	72% (active)
Nc1ccc(/C=C/c2ccc3cccnc3c2)cc1	-4% (inactive)
CCOC(=O)Nc1ccc(C)c(NC(=O)OCC)c1	14% (inactive)
CCN(CC)CCNc1ccc2nc(C)n3c4ccc(OC)cc4c(=O)c1c23	-15% (inactive)
C[N+](C)([O-])CCCNc1c2ccccc2nc2cccc([N+](=O)[O-])c12	84% (active)

SMILES	growth inhibition
CCCNC(=O)OCc1c(COC(=O)NCCC)c(-c2ccc(Cl)c(Cl)c2)n2c1CCC2	-21% (inactive)
O=C(Cc1ccccc1)NN1C(=O)C(Cl)C1c1cc(Br)cc(Br)c1O (stereo not drawn)	94% (active)
CCOC(=O)C(Cc1c2ccccc2cc2ccccc12)(NC(C)=O)C(=O)OCC	-2% (inactive)
O=[N+]([O-])/C=C/c1cc2ccc3ccccc3c2[nH]1	95% (active)
Fc1ccc(Nc2ccc3ccccc3c2)cc1	44% (inactive)
O=S1(=O)CCC2=CC(C(F)(F)F)=CC(C(F)(F)F)=CN21	83% (active)
O=C(Cc1ccccc1)NNc1nc(NNC(=O)c2ccncc2)nc(Nc2ccc([N+](=O)[O-])cc2)n1	57% (inactive)
CCCCS/C(=C(/C#N)C(N)=O)c1cc2c([nH]1)CCCC2	6% (inactive)
O=C(O)c1ccccc1C(=O)OC1CCc2ccccc2C1 (stereo not drawn)	-2% (inactive)
CCOC(=O)/C(=C\c1cccc(C)c1)C(C)=O	92% (active)
NC(=S)N/N=C1\c2ccccc2CCC1CCC1(O)CCc2ccccc2C1=O (stereo not drawn)	62% (inactive)
Cc1cccc2c(Cl)c3cccc(C)c3nc12	3% (inactive)
CC(C)OC(=O)NNc1c(Cl)cc(Cl)cc1Cl	9% (inactive)
Nc1ccc2c(c1)C(=O)c1c(F)cccc1-2	4% (inactive)
N#CSCC1COc2ccccc2O1 (stereo not drawn)	58% (inactive)
Cc1ccc(S(=O)(=O)NC(=O)C2C(=O)CC3(CCCCC3)CC2=O)cc1	84% (active)
CC1=NN(C(=O)c2ccccc2O)C(=O)/C1=C/c1ccco1	92% (active)

same assay, conditions: S. cerevisiae wt2 strain growth inhibition; at 100.0 µM; active compounds read high

SMILES	growth inhibition
CC(CN(C)C)C(=O)/C=C/c1ccc(Cl)c(Cl)c1 (stereo not drawn)	98% (active)
CCCCCCNCCCNc1c2cc(OC)ccc2nc2cccc([N+](=O)[O-])c12	98% (active)
NC(=S)N1N=C2c3ccccc3CC[C@H]2[C@@H]1c1ccc(Cl)cc1	89% (active)
C/C(=N/NC(=S)Nc1ccccc1C)c1ccccn1	-5% (inactive)
O=C1/C(=C/c2ccc(Cl)c(Cl)c2)CNC/C1=C\c1ccc(Cl)c(Cl)c1	97% (active)
CC(C)OP(=O)(OC(C)C)C(=NCCO)NNc1ccc([N+](=O)[O-])cc1	50% (inactive)
N#CCC(=O)N/N=C(\c1ccccc1)C(c1ccccc1)C1(O)C(=O)Nc2c(Cl)ccc(Cl)c21 (stereo not drawn)	1% (inactive)
CC(C)(CN1CCCCC1)C(=O)CC(SCCS(=O)(=O)O)c1ccccc1 (stereo not drawn)	15% (inactive)
COC1=CCC23C(=O)C=CC(=O)C2(C1)C(=O)c1ccccc1C3=O (stereo not drawn)	93% (active)
CCCCN(CCCC)c1ccc(N=Nc2ccc(S(=O)(=O)O)cc2)cc1	97% (active)
c1ccc2nc3c(nc2c1)sc1ccccc13	9% (inactive)
O=C1c2ccccc2-c2ccc(N=Cc3ccccc3)cc21	92% (active)
CNC(=S)N/N=C(/C)CCC/C(C)=N/NC(=S)NC	67% (inactive)
Nc1ccc(/C=C/c2ccc3cccnc3c2)cc1	9% (inactive)
CCOC(=O)Nc1ccc(C)c(NC(=O)OCC)c1	13% (inactive)
CCN(CC)CCNc1ccc2nc(C)n3c4ccc(OC)cc4c(=O)c1c23	-25% (inactive)
C[N+](C)([O-])CCCNc1c2ccccc2nc2cccc([N+](=O)[O-])c12	94% (active)

SMILES	growth inhibition
CCCNC(=O)OCc1c(COC(=O)NCCC)c(-c2ccc(Cl)c(Cl)c2)n2c1CCC2	44% (inactive)
O=C(Cc1ccccc1)NN1C(=O)C(Cl)C1c1cc(Br)cc(Br)c1O (stereo not drawn)	90% (active)
CCOC(=O)C(Cc1c2ccccc2cc2ccccc12)(NC(C)=O)C(=O)OCC	-2% (inactive)
O=[N+]([O-])/C=C/c1cc2ccc3ccccc3c2[nH]1	93% (active)
Fc1ccc(Nc2ccc3ccccc3c2)cc1	91% (active)
O=S1(=O)CCC2=CC(C(F)(F)F)=CC(C(F)(F)F)=CN21	98% (active)
O=C(Cc1ccccc1)NNc1nc(NNC(=O)c2ccncc2)nc(Nc2ccc([N+](=O)[O-])cc2)n1	61% (inactive)
CCCCS/C(=C(/C#N)C(N)=O)c1cc2c([nH]1)CCCC2	98% (active)
O=C(O)c1ccccc1C(=O)OC1CCc2ccccc2C1 (stereo not drawn)	25% (inactive)
CCOC(=O)/C(=C\c1cccc(C)c1)C(C)=O	99% (active)
NC(=S)N/N=C1\c2ccccc2CCC1CCC1(O)CCc2ccccc2C1=O (stereo not drawn)	83% (active)
Cc1cccc2c(Cl)c3cccc(C)c3nc12	5% (inactive)
CC(C)OC(=O)NNc1c(Cl)cc(Cl)cc1Cl	17% (inactive)
Nc1ccc2c(c1)C(=O)c1c(F)cccc1-2	64% (inactive)
N#CSCC1COc2ccccc2O1 (stereo not drawn)	96% (active)
Cc1ccc(S(=O)(=O)NC(=O)C2C(=O)CC3(CCCCC3)CC2=O)cc1	83% (active)
CC1=NN(C(=O)c2ccccc2O)C(=O)/C1=C/c1ccco1	96% (active)
